A number with no mark means an inactive call. The source made the active and inactive calls. Rule as the data show it: active = inhibition above about 33%; inactive = the rest.
Assay: compounds suppressing VP16-driven luciferase signal – cell-based, luminescence, high throughput, counter-screen for LRH-1 inverse agonist project (AID 651615)
Conditions: Gal4-VP16 luciferase reporter cells, at 3.6 µM, hits give high values

Compound	inhibition
Clc1ccccc1-c1nc(N/N=C/c2cccnc2)c2ccccc2n1	-7.84%
Cc1ccccc1Oc1nc2c(C)cccn2c(=O)c1/C=C(\C#N)C(=O)NC1CCS(=O)(=O)C1 (stereo not given)	18.6%
O=C(NCc1cccnc1)c1cccn2c(=O)c3sccc3nc12	1.7%
O=C(Cn1cnc2c(nnn2-c2ccccc2)c1=O)NCCc1ccccc1	-7.88%
COc1cccc(-c2cc(C(=O)Nc3ccncc3)c3ccccc3n2)c1	-5.71%
COc1ccc(-c2c(C)cc3oc(=O)cc(-c4ccccc4)c3c2C)cc1	17.3%
O=C(CCl)Nc1ccccc1C(=O)c1ccccc1	-2.6%
Cc1cc(C)c(SCCc2ccncc2)c(C)c1	34.3% (active)
COc1ccc(N2CCN(C(=O)CN3C(=O)NC4(CCCCCC4)C3=O)CC2)cc1	-4.03%
CC1CCCC(C)N1C(=O)COC(=O)Cc1ccc(Cl)cc1 (stereo not given)	0.05%
CC(=O)Nc1ccc2nc(NC(=O)c3ccc([N+](=O)[O-])o3)sc2c1	-32.4%
CCCc1cc(=O)oc2cc(OCC(=O)NCc3ccccn3)ccc12	-9.39%
Cn1c(=O)n(C)c2cc(NC(=O)CSc3nnc(-c4ccccc4O)n3-c3ccccc3)ccc21	-42.1%
O=C(CN1C(=O)NC2(CCCC2)C1=O)NCCc1ccc(F)cc1	5.08%
O=C1/C(=C\c2ccc(Cl)c(Cl)c2)CN(C(=O)CCN2CCOCC2)C/C1=C/c1ccc(Cl)c(Cl)c1	79% (active)
Cc1cc(OCC(=O)Nc2nccs2)c2c(C)c(C)c(=O)oc2c1	-127%
Cc1cccc(-n2ncc3c2CCCC3NC(=O)C2(C(N)=O)CC2)c1C (stereo not given)	50% (active)
C/C(CC1CC(C)(C)OC1=O)=N/Nc1nc(-c2ccccc2)cs1 (stereo not given)	-29.5%
CC(=O)N1CCc2c(sc(NC(=O)CCS(=O)(=O)c3ccccc3)c2C#N)C1	-11%
CCn1c(=O)[nH]c(=O)c2c(N)c(C(=O)c3cc(F)ccc3F)sc21	10.3%

Compound	inhibition
NC(=S)N/N=C/c1ccc(C(F)(F)F)cc1	9.68%
O=C(Nc1ccc(N2CCN(C(=O)c3ccco3)CC2)cc1)c1ccc2c(c1)OCO2	60.5% (active)
COc1ccc(NC(=O)COC(=O)/C=C/C(=O)OCC(=O)Nc2ccc(OC)c(Cl)c2)cc1Cl	-16%
Nc1ccc(C(=O)NN2C(=O)[C@H](Cl)C2c2ccc(Cl)cc2)cc1 (stereo not given in full)	-16.2%
Cc1ccc(NC(=O)COC(=O)C(NS(=O)(=O)c2ccc(Cl)cc2)C(C)O)c(Br)c1 (stereo not given)	-12.9%
CCOC(=O)c1cnc(-n2nc(C)cc2C)nc1NC1CCCC1	9.25%
Cc1ccc(-c2csc(NC(=O)C3CCN(S(=O)(=O)c4cccs4)CC3)n2)cc1	47.9% (active)
Cc1nn(Cc2ccc(Cl)cc2)c(C)c1NC(=O)c1noc2c1CCCCC2	18.3%
COc1cccc2c1C(=O)c1c(O)c3c(c(O)c1C2=O)C[C@@](O)(C(C)=O)C[C@@H]3O[C@H]1C[C@H](N)[C@H](O)[C@H](C)O1	94% (active)
CCOC(=O)C1CCN(Cc2cc(Cl)c3ccccc3c2O)CC1	2.83%
Cn1cccc1C(=O)OCC(=O)NCCCc1ccccc1	-22%
O=C(CSc1nnnn1C1CCCC1)Nc1ccc2c(c1)OCCO2	-30.9%
CCCCCCCCn1c2c(c(=N)c3ccccc31)CCC2	92.1% (active)
Cc1ccccc1OCC(=O)N/N=C/c1ccc([N+](=O)[O-])o1	9.63%
CCOc1ccc(CCNC(=O)COC(=O)CSc2ccccc2C)cc1OCC	8.24%
Cc1ccc(Sc2ccc(NC(=O)CCl)cc2)cc1C	-14.4%
CCCCSc1nc(SCC(=O)NCc2ccco2)c2c3c(sc2n1)COC(C)(CC)C3 (stereo not given)	-1.29%
CC[n+]1c(/C=C/c2ccc(N(C)C)cc2)ccc2ccccc21	85% (active)
Cc1cc(OCC(=O)NC2CC2)c2c(C)c(C)c(=O)oc2c1	-21.9%
CC1(C(=O)NCc2ccc3c(c2)OCO3)CCN1C(=O)Cc1ccc(Cl)cc1Cl (stereo not given)	-2.52%
